Screening results: PubChem, several laboratories
Sampled rows, rich in hits. Any-hit rate of the full collection: about 4.4%.
Cav3 T inh: Cav3.2 calcium influx blockers – cell-based, Fluo-4 calcium fluorescence, FDSS, MLSMR library, primary screen. Voltage-dependent T-type calcium channel subunit alpha-1H (Homo sapiens), O95180. Cav3.2-expressing cells; stronger effect = lower value. B-score at 10 µM. 4% of 100,000 active. AID 449739, 2010;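 active = single-dose well whose peak fluorescence ratio is a statistical outlier from its plate by either plate-standardised score or position-corrected B-score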
Target sequence (O95180 whole entry, looked up): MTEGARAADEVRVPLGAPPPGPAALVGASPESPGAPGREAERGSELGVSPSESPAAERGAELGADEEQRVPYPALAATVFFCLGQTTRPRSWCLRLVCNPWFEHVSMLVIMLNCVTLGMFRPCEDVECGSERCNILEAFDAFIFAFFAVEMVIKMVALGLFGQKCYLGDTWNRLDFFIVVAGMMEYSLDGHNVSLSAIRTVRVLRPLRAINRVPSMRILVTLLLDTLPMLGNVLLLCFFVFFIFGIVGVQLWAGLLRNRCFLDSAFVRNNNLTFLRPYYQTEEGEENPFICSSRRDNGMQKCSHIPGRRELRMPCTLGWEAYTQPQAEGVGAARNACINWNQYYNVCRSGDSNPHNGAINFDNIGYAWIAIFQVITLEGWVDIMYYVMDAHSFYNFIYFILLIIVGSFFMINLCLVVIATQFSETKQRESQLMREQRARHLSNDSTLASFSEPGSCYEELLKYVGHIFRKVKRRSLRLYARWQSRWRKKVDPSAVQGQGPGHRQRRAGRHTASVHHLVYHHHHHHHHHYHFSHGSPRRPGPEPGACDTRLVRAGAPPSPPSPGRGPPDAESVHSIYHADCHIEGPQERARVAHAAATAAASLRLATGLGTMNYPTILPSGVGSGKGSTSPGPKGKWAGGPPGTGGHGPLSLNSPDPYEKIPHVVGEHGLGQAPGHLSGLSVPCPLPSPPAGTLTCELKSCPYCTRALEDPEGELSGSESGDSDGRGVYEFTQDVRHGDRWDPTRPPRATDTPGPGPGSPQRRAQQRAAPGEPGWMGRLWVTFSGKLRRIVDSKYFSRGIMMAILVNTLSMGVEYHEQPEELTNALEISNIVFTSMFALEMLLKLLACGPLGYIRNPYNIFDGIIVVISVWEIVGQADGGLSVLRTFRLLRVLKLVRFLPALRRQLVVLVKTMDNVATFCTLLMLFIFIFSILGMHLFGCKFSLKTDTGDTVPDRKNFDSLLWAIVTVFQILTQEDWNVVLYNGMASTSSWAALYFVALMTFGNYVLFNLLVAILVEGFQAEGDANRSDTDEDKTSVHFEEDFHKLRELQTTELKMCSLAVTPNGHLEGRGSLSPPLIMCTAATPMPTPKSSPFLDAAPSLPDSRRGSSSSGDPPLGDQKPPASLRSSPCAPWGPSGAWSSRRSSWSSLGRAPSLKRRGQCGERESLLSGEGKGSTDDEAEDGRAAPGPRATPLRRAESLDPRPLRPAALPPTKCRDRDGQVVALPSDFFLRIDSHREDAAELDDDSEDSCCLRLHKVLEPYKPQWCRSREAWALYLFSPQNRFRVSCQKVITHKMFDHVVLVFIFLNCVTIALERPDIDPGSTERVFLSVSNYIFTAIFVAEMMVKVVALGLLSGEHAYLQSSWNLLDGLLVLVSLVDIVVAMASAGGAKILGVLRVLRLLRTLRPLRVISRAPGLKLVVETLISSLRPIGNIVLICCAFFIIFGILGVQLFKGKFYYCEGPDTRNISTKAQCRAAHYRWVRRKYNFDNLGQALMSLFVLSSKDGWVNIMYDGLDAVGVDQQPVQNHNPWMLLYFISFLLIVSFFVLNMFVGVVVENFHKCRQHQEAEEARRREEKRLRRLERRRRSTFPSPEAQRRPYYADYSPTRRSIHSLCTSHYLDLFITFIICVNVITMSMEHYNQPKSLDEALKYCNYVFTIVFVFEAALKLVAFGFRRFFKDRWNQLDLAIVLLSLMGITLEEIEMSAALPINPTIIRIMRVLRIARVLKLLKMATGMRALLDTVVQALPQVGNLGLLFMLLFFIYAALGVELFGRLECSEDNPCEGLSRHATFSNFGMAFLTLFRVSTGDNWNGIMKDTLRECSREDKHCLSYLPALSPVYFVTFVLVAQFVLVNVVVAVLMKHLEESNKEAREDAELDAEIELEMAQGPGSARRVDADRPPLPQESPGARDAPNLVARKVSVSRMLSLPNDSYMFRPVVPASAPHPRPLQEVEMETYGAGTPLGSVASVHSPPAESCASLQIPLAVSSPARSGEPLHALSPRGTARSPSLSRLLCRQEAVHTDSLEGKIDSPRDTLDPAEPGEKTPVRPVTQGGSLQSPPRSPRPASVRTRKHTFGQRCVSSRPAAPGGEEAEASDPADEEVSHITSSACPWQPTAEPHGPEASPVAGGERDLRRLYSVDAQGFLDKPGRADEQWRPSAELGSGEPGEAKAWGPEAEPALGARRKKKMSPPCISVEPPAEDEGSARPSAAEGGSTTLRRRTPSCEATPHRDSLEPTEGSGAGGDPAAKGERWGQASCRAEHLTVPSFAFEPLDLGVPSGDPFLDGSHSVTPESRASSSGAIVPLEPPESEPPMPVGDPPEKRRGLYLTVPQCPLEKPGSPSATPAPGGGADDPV
NFkB transloc inh: inhibitors of IL-1B driven NFkB p65 nuclear import, primary screen, imaging, HUVEC, IL-1B stimulus, high-content imaging; HUVEC IL-1B NFkB p65 nuclear translocation imaging; inhibition, % at 2 µM; 0.43% of 94,000 active;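 active = inhibition above about 30% together with a positive call from visual inspection of the well image, limit read from the data; inconclusive = inhibition above a set limit but visual check negative; inactive = inhibition not above a set limit, visual check negative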;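 note: nuclear over cytoplasmic p65 intensity ratio measured by imaging; 0% = IL-1B stimulated DMSO wells and 100% = unstimulated DMSO wells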
IL1B NFkB pot: enhancers of NFkB p65 translocation in HUVEC – imaging, IL-1B stimulus, high-content imaging, primary screen | HUVEC IL-1B NFkB p65 nuclear translocation imaging | activation, % at 2 µM | 0.3% of 94,000 active;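 active = activation above 40%, about the mean plus 3 SD, also judged a hit on visual image review; inconclusive = activation above 40% but not a hit on visual review; inactive = activation not above 40% and no visual hit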;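 note: percent activation is computed from the nuclear over cytoplasmic p65 intensity ratio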
IL1B cytotox: cytotoxicity in IL-1B stimulated HUVEC, primary screen, cytotoxicity control for IL-1B NFkB translocation project, imaging, Hoechst nuclear count, IL-1B stimulus; HUVEC cell count loss; cell count reduction, % at 2 µM; AID 845, 2007; 0.41% of 94,000 active;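 active = cell count reduction more than 3 SD above the screen-wide mean, cut at about 70% in these data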;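 note: normalized per plate to untreated control cells as the no-loss baseline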
Starred values were filed as active, the others as inactive; ? = inconclusive; . = no result given.

SMILES | Cav3 T inh | NFkB transloc inh | IL1B NFkB pot | IL1B cytotox
COc1ccccc1CNC(=O)CSc1nc(-c2ccccc2)cn1N | 0.683 | -15.5 | 15.5 | -28.2
COc1ccccc1N1CCN(c2nc3ccccc3nc2C(C#N)C(=O)OC(C)C)CC1 (stereo not drawn) | -8.53* | -7.3 | 7.3 | -22.9
O=C(NCC1CC1)c1cc(-c2ccccc2)nn1CC1CC(c2cccnc2)=NO1 (stereo not drawn) | 0.819 | . | . | .
CCOC(=O)/C(C(N)=NC(C)C)=C(\O)c1ccccc1 | 0.392 | -11.4 | 11.4 | -2.2
COc1ccc(C(C(=O)NC2CCCCC2)N(Cc2cccs2)C(=O)Cc2c[nH]c3ccccc23)cc1 (stereo not drawn) | -6.37* | . | . | .
COC(=O)C(NC(=O)c1ccccc1Cl)(Nc1ncc(S(=O)(=O)c2ccc([N+](=O)[O-])cc2)s1)C(F)(F)F (stereo not drawn) | -8.55* | -11.4 | 11.4 | -3.8
Cc1ccc(-n2nc3ccc(NC(=O)c4ccc5c(c4)OCO5)cc3n2)cc1 | 1.69 | -8.7 | 8.7 | -9.9
COc1cc(OC)cc(N(C(=O)c2ccco2)C(C(=O)NC2CCCC2)c2ccc(N(C)C)cc2)c1 (stereo not drawn) | -1.6 | -2.3 | 2.3 | -32.4
CCN(CC)S(=O)(=O)c1ccc(Cc2ncc(C(F)(F)F)cc2Cl)s1 | -3.68* | -13.1 | 13.1 | -10.4
CC(=O)c1c(C)[nH]c(C(=O)N2CCc3ccccc32)c1C | -0.449 | 2.2 | -2.2 | -37.3
Cc1ccc(N2C(=O)[C@@H]3[C@H](C2=O)[C@H]2C=CC=NN2[C@@H]3C(=O)Nc2ccc(Cl)cc2)cc1 | -0.944 | . | . | .
Cc1ccc(N(C)C(=O)c2ccc3c(Cl)c4c(nc3c2)CCC4)cc1C | -5.53* | . | . | .
O=C(NC1CCCC1)C(c1ccccc1)N(Cc1ccco1)C(=O)Cc1cccs1 (stereo not drawn) | -6.19* | -19.3 | 19.3 | -25.5
CCCCOC(=O)Cn1c(=O)n(CC(=O)OCCCC)c2ccccc21 | -6.37* | -2.9 | 2.9 | -3.0
CCOC(=O)N1CCC(=NNS(=O)(=O)c2cccc([N+](=O)[O-])c2)CC1 | -0.373 | -12.4 | 12.4 | -6.9
Cc1ccc2c(c1)N(CC(=O)Nc1ccc3c(c1)OCCO3)C(=O)CO2 | -0.703 | 99.3* | -99.3 | 90.9*
Cc1ccc(C(=O)CC2(O)C(=O)N(Cc3ccccc3)c3ccccc32)o1 (stereo not drawn) | -1.39 | -27.8 | 27.8 | -14.8
O=C(O)c1ccc(C(=O)Nc2cccc(NC(=O)C3CCCO3)c2)cc1 (stereo not drawn) | 0.0383 | 6.5 | -6.5 | 23.1
CCN(CC)S(=O)(=O)c1cccc(-c2nnc(SCCOc3ccc(Cl)cc3)o2)c1 | -7.92* | -18.5 | 18.5 | -22.2
O=C(COC(=O)C1CCN(S(=O)(=O)c2cccs2)CC1)c1cc2ccccc2o1 | -1.22 | -3.4 | 3.4 | -8.6
CCc1cccc(NC(=O)CSC2=NS(=O)(=O)c3ccccc32)c1 | -5.43* | 9.9 | -9.9 | 16.6
CC1=C(C(=O)OCC(C)C)C(c2cccc(F)c2)N2C(=O)C(C)SC2=N1 (stereo not drawn) | -6.14* | -6.2 | 8.4 | 35.8
Cc1nnc(SC(C)C(=O)Nc2ccc(Cl)cn2)n1Cc1ccccc1 (stereo not drawn) | -1.59 | . | . | .
O=C1[C@H](CC[C@H](O)c2ccc(F)cc2)[C@@H](c2ccc(O)cc2)N1c1ccc(F)cc1 | -4.13* | . | . | .
CCOC(=O)c1[nH]c(Cc2[nH]c(C(=O)OCC)c(C)c2CCC(=O)OC)c(CCC(=O)OC)c1C | -8.41* | 0.0 | 0.0 | -19.2
SMILES | Cav3 T inh | NFkB transloc inh | IL1B NFkB pot | IL1B cytotox
CCSc1ccccc1C(=O)N1CCN(c2ccccc2F)CC1 | -1.56 | 2.5 | -2.5 | -17.8
C=CCn1c(SCC(=O)/C(C#N)=C(\C)N)nnc1C1CCCCC1 | 1.21 | -15.7 | 15.7 | 5.3
O=C(NCc1ccccc1)c1cccc(COc2cccc(Cl)c2)c1 | -3.76 | 1.8 | -1.8 | -27.5
COc1ccc([N+](=O)[O-])cc1N(CC(O)CN(CC(C)C)CC(C)C)S(=O)(=O)c1ccccc1 (stereo not drawn) | -3.86* | -22.0 | 8.7 | -10.2
CCCCN(C)c1nc(-c2ccco2)c2c(c1C#N)CC(C)(C)OC2 | -3.8* | 13.9 | -13.9 | 31.4
COc1ccc(C(c2nnnn2Cc2ccc(F)cc2)N2CCN(c3ccc(OC)cc3)CC2)cc1 (stereo not drawn) | . | -5.2 | 5.2 | 15.0
Cc1cc(C)cc(OCC(=O)N2N=C(C(F)(F)F)CC2(O)C(C)(C)C)c1 (stereo not drawn) | -4.29* | 7.3 | -7.3 | -11.7
C=CCSC1=C(C#N)C(c2ccc(C(C)C)cc2)CC(=O)N1 (stereo not drawn) | -3.48* | 4.8 | -4.8 | 1.0
CCc1ccc(Cn2nnc(C(=O)Nc3ccc(OC)cc3OC)c2N)cc1 | 0.599 | 8.3 | -8.2 | 9.2
N#C/C(=C(/O)CSc1ccccc1C(=O)O)c1nc2ccccc2s1 | -0.0651 | 3.7 | -3.7 | 0.7
CSC(=O)CC(=O)NC(=O)c1ccccc1 | -0.458 | 2.4 | -2.4 | 89.3*
O=S(=O)(Nc1nc2ccccc2nc1N1CCN(c2ccccc2F)CC1)c1ccc(Cl)cc1 | -5.71* | 5.2 | -5.2 | 9.8
CCCCCc1c2c(cc(O)c1C(=O)O)OC(=O)c1c(cc(OC)cc1C(=O)CCCC)O2 | -3.95* | . | . | .
COc1ccc(CCNC(=O)c2nnc(Cc3c(F)cccc3Cl)o2)cc1OC | 0.109 | -5.7 | 5.7 | -2.8
CC[C@H](C)/C=C/C1=CC2=C(Cl)C(=O)[C@@]3(C)OC(=O)C(C(=O)[C@H](C)[C@@H](C)O)=C3C2=CO1 | -0.388 | . | . | .
CCc1ccc(N/C(SCc2cccc(F)c2)=C(/C#N)C(=O)NCc2ccco2)cc1 | -3.56* | 3.9 | -3.9 | -20.4
CCCN(c1nc(C)cc(OC)n1)S(=O)(=O)c1ccccc1 | -4.75* | 7.3 | -7.3 | -2.8
CCCCn1c(-c2ccccc2)cnc1SCC(=O)NCCc1ccc(OC)c(OC)c1 | -4.47* | . | . | .
CCOC(=O)C1=C(C)NC(=O)NC1C(C)C (stereo not drawn) | 1.47 | . | . | .
O=C(Nc1ccccn1)NC12CC3CC(CC(C3)C1)C2 | . | -20.3 | 20.3 | -23.0
C=C(C)C(=O)Nc1cccc(C2=NOC3(C2)C[C@H](C(N)=O)N(C(=O)c2ccccc2C(=O)c2ccccc2)C3)c1 (stereo partly drawn) | -0.082 | . | . | .
C=CCn1c(C)cc(C(=O)CN2C(=O)NC3(CCCc4ccccc43)C2=O)c1C (stereo not drawn) | -0.824 | 1.1 | -1.1 | 12.7
Cc1cc(C(=O)CN2C(=O)NC(c3ccccc3)(c3ccccc3)C2=O)c(C)n1Cc1ccco1 | -8.6* | 1.2 | -1.2 | -6.5
COc1ccc(C2NC(=O)NC(C)=C2C(=O)OCc2ccc3c(c2)OCO3)cc1OC (stereo not drawn) | 1.19 | -31.1 | 31.1 | 7.9
CS(=O)(=O)N(Cc1ccccc1)c1ccccc1C(=O)N1CCN(c2ccccc2)CC1 | -0.953 | -1.6 | 1.6 | 17.5
CCN(CC)CCN1C(=O)C(=O)/C(=C(/O)c2cnn(-c3ccccc3)c2C)C1c1cccnc1 (stereo not drawn) | -0.0361 | 15.1 | -15.1 | -1.3
CC(=O)c1ccc(N2CCN(C(=O)COc3ccc(F)cc3)CC2)c(F)c1 | 0.559 | . | . | .
